Data on 18 compounds can be found in PubChem BioAssay (NCATS).

Values joined by “and” are separate entries in the source; they are usually repeats but may differ in a detail not shown here. Equal entries are not always repeated. Results filed as inconclusive are left out. Active and inactive are the calls of the source. Unless noted, calls come from the whole dose curve; as a rule, active = well fitted curve in the direction sought with a large enough effect; inconclusive = small, poorly fitted or top-dose-only effect, or another doubt; inactive = no such curve, though single readings can be large; an effect the other way counts as inactive or inconclusive. Where a SMILES comes first, the peptide text is derived from it. [ ]: non-standard residue; d: D form.

The nature of assay [1]: qHTS to identify inhibitors of the type 1 interferon - major histocompatibility complex class I in skeletal muscle: primary screen against the NCATS Mechanism Interrogation Plate v5.0 (MIPE) Libary (AID 1347411).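 For activity change, negative = inhibition: plate controls were vehicle for no effect and reference inhibitor for full effect.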 Note: nearly all actives have a fitted effect of over 65% in size. Note: potency is the fitted concentration of half-maximal effect. A digest of the protocol: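 IFN-beta-driven (4 ng/ml) HLA-B-HiBit expression in CRISPR-tagged C25cl48 myoblasts; compounds 11-pt, 1:3, max 46 uM, 24 hr exposure; lytic NanoLuc complementation luminescence.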
On the technique in general: qHTS replaces the single test concentration by a dilution series.

The nature of assay [2]: Primary qHTS for inhibitors of nuclear receptor binding SET domain protein 2 (NSD2) in an isogenic RCH-ACV NSD2 p.E1099K mutant (9B) (AID 1645876). For activity change, negative = viability loss: % is set by controls: 0 for no effect and ±100 for the full control effect. Note: nearly all actives have a fitted effect of over 70% in size. Note: potency is the fitted concentration of half-maximal effect.
Assay [3] in a line: Primary qHTS for inhibitors of nuclear receptor binding SET domain protein 2 (NSD2) in an RCH-ACV wild type WT cells (2C) (AID 1645877). For activity change, negative = cell killing: % is set by controls: 0 for no effect and ±100 for the full control effect. Note: nearly all actives have a fitted effect of over 70% in size. Note: potency is the fitted concentration of half-maximal effect.
The target in assay [4] is Glutathione peroxidase 1 (Homo sapiens) (UniProt P07203). Kind of assay: Primary qHTS Assay for Inhibitors of Recombinant Selenoprotein Glutathione Peroxidase 1 (GPX1) (AID 1845191). For activity, negative = inhibition: % is set by controls: 0 for no effect and ±100 for the full control effect. Note: nearly all actives have a fitted effect of over 65% in size. A digest of the protocol:
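GR-coupled readout: NADPH consumption tracked by fluorescence, ex 340/em 450 nm, at t=0 and after 15 min at RT. Final mix 10 nM GPX1, 1 mM GSH, 0.5 mM CHP, 0.5 mM NADPH, 100 nM GR, 0.01% BSA, following 30 min enzyme–compound preincubation.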

The target in assay [5] is Phospholipid hydroperoxide glutathione peroxidase GPX4 (Homo sapiens) (UniProt P36969). Briefly: Primary qHTS Assay for Inhibitors of Recombinant Selenoprotein Glutathione Peroxidase 4 (GPX4) (AID 1845192). For activity change, negative = inhibition: series mostly up to about 50 µM; % is set by controls: 0 for no effect and ±100 for the full control effect. Note: nearly all actives have a fitted effect of over 65% in size. The following applies: outcome: dose series up to 50 µM unless noted. A digest of the protocol:
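Steps: GPX4 plus compound, 30 min RT; add GR/GSH/NADPH master mix; start with cumene hydroperoxide; read 340/450 nm fluorescence at 0 and 15 min. Finals were 200 nM GPX4, 1 mM GSH, 0.5 mM CHP, 0.5 mM NADPH, 100 nM GR.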

Assay [6] in a line: qHTS drug screen for cell cycle checkpoint inhibitors in PARPi-resistant BRCA-mutant ovarian cancer cell lines. (AID 1963452; calls by dose curve; note: potency is the fitted concentration of half-maximal effect). The conditions noted are these: PEO1/OlaR viability, CellTiter-Glo luminescence, 96 h; for Z-AUC: stronger effect = lower value. The method, boiled down:
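PEO1, PEO4 and PEO1/OlaR ovarian cancer cells, 600 per well, exposed 96 h at 37C to a dilution series. Viability read by CellTiter-Glo luminescence, normalized to DMSO and empty wells; activity summarized as Z-AUC.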

Where [7] appears, read: measured here: PEO1 parental Z-AUC.

Glutathione peroxidase 1 (Homo sapiens), sequence (P07203 whole entry, looked up): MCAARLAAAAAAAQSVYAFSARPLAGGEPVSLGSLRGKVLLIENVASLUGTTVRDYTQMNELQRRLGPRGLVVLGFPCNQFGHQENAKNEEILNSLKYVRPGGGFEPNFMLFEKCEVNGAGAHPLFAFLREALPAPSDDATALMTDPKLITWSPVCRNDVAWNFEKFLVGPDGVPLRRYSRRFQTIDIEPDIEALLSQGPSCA
Phospholipid hydroperoxide glutathione peroxidase GPX4 (Homo sapiens), sequence (P36969 whole entry, looked up): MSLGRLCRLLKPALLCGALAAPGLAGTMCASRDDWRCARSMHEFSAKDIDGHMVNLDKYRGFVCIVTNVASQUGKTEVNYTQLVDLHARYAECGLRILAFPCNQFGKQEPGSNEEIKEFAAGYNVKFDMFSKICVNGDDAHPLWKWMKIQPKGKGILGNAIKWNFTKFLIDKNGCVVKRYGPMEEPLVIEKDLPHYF

`CCCNC(=O)[C@H]1O[C@@H]1C(=O)N[C@H](C(=O)N1CCC[C@H]1C(=O)OC)C(C)CC` (some centres undefined): the Potency result in assay [1], in assay [4] and in assay [5] was “inactive” each time. In addition, the values for the Potency in assay [2] and in assay [3] were 6.61 µM (active) and 7.42 µM (active), respectively. The Z-AUC in assay [6] is 0.833 (inactive); in assay [6] (setting [7]), 0.0577; in assay [6] (measured here: PEO4 Z-AUC), 0.0351.

Turning to `CC[C@H]1OC(=O)[C@H](C)C(=O)[C@H](C)[C@@H](O[C@H]2O[C@H](C)C[C@H](N(C)C)[C@H]2O)[C@](C)(OC)C[C@@H](C)C(=O)[C@H](C)[C@H]2N(CCCCn3cnc(-c4cccnc4)c3)C(=O)O[C@]12C`, the Potency entry in assay [1], in assay [2], in assay [3], in assay [4] and in assay [5] was “inactive” throughout. Also, the results for the Z-AUC in assay [6], in assay [6] (setting [7]) and in assay [6] (measured here: PEO4 Z-AUC) were 0.729 (inactive), 0.267 and -0.0116, respectively.

`O=C(Nc1nccs1)C(c1cc(F)ccc1O)N1Cc2ccccc2C1=O` (centres undefined): the Potency result in assay [1], in assay [2], in assay [3], in assay [4] and in assay [5] was “inactive” each time. In addition, the values for the Z-AUC in assay [6], in assay [6] (setting [7]) and in assay [6] (measured here: PEO4 Z-AUC) were -0.378 (inactive), -0.736 and -0.75, respectively.

In the case of `Cc1[nH]c(/C=C2\C(=O)Nc3ccc(S(=O)(=O)Cc4c(Cl)cccc4Cl)cc32)c(C)c1C(=O)N1CCC[C@@H]1CN1CCCC1`, the Potency in assay [1] is 5.23 µM (active); in assay [2], 6.61 µM (active); in assay [3] it was 5.25 µM (active). For the same compound, the Potency entry in assay [4] and in assay [5] was “inactive” in each case. The Z-AUC in assay [6] was 0.541 (inactive); in assay [6] (setting [7]) it was 0.565; in assay [6] (measured here: PEO4 Z-AUC), 0.0929.

Take `COc1cc2c3c(n(CCCn4ccnc4)c(=O)c2cc1OC)-c1cc2c(cc1C3=O)OCO2`: the Potency result in assay [1], in assay [4] and in assay [5] was “inactive” in each case. Further, the values for the Potency in assay [2], in assay [3] and in assay [6] were 0.0105 µM (active), 0.0132 µM (active) and 7.8 nM (active), respectively. Also, the Z-AUC was -2.51 in assay [6] (setting [7]) and -1.77 in assay [6] (measured here: PEO4 Z-AUC).

Turning to `CCc1c(-c2ccccc2C)nc2c(C#N)c[nH]n2c1=O`, the Potency in assay [1] was 829 nM (active) and 1.31 µM (active). The Potency entry in assay [2], in assay [3], in assay [4] and in assay [5] was “inactive” throughout. Besides, the Z-AUC in assay [6] was 1.17 (inactive) and -0.599 (inactive); in assay [6] (setting [7]), 1.23 and -0.433; in assay [6] (measured here: PEO4 Z-AUC), 1.49 and -0.54.

On to `O=C(CCNC(=O)c1ccc(OC(F)(F)F)cc1)N[C@@H]1CCCc2ccccc21`, for which the Potency result in assay [1], in assay [2], in assay [3], in assay [4] and in assay [5] was “inactive” each time. Besides, the results for the Z-AUC in assay [6], in assay [6] (setting [7]) and in assay [6] (measured here: PEO4 Z-AUC) were 1.15 (inactive), 0.0965 and 0.626, respectively.

In the case of `Cc1cc(C)c(S(=O)(=O)N(CCc2cccc(Br)c2)Cc2ccc(-c3cccc(S(C)(=O)=O)c3)cc2)c(C)c1`, the Potency entry in assay [1], in assay [2], in assay [3], in assay [4] and in assay [5] was “inactive” in each case. For the same compound, the figures for the Z-AUC in assay [6], in assay [6] (setting [7]) and in assay [6] (measured here: PEO4 Z-AUC) were 0.662 (inactive), 0.747 and 0.467, respectively.

As for `CN1C(=O)[C@@H](NC(=O)c2n[nH]c(Cc3ccccc3)n2)COc2ccccc21`, the Potency entry in assay [1], in assay [2], in assay [3], in assay [4] and in assay [5] was “inactive” each time. In addition, the Z-AUC was -0.646 (inactive) in assay [6], -0.812 in assay [6] (setting [7]) and -0.659 in assay [6] (measured here: PEO4 Z-AUC).

On to `NCC(=O)Nc1cncc(-c2nn3c(=O)cc(N4CCNCC4)nc3s2)c1`, for which the Potency result in assay [1], in assay [2], in assay [3], in assay [4] and in assay [5] was “inactive” each time. Also, the Z-AUC in assay [6] was 0.673 (inactive); in assay [6] (setting [7]), 0.487; in assay [6] (measured here: PEO4 Z-AUC), 1.13.

On to `[2H]c1nc(C)nc([2H])c1-c1cc(NC[C@@H](C)c2cccc3c(C(=O)NC)ccnc23)ncn1`, for which the Potency entry in assay [1], in assay [2], in assay [3], in assay [4] and in assay [5] was “inactive” in each case. The Z-AUC was 1.38 (inactive) in assay [6], 1.26 in assay [6] (setting [7]) and 1.18 in assay [6] (measured here: PEO4 Z-AUC).

On to `O=C(Nc1cnn2ccc(N3CCC[C@@H]3c3cc(F)ccc3F)nc12)N1CC[C@H](O)C1`, for which the Potency result in assay [1], in assay [2], in assay [3], in assay [4] and in assay [5] was “inactive” each time. Moreover, the Z-AUC in assay [6] is 1.28 (inactive); in assay [6] (setting [7]), 1.7; in assay [6] (measured here: PEO4 Z-AUC), 1.78.

For `COC(=O)c1ccc([C@H]2c3[nH]c4ccccc4c3C[C@H](C(=O)OC)N2C(=O)CCl)cc1`, the Potency in assay [1] was 0.829 µM (active); in assay [2], 0.148 µM (active); in assay [3] it was 0.148 µM (active). In addition, the Potency entry in assay [4] and in assay [5] was “inactive” throughout. Moreover, the Z-AUC in assay [6] was -1.5 (inactive); in assay [6] (setting [7]) it was 0.403; in assay [6] (measured here: PEO4 Z-AUC) it was -0.118.

Take `COc1cc2c(Oc3ccc4[nH]c(C)cc4c3F)ccnc2cc1OCC1(N)CC1`: the Potency entry in assay [1], in assay [4] and in assay [5] was “inactive” throughout. In addition, the values for the Potency in assay [2] and in assay [3] were 5.9 µM (active) and 3.72 µM (active), respectively. Also, the Z-AUC in assay [6] was 0.184 (inactive); in assay [6] (setting [7]), 0.236; in assay [6] (measured here: PEO4 Z-AUC), 0.196.

As for `O=C(/C=C/c1ccc(/C=C/C(=O)Nc2ccc(C3=NCCN3)cc2)cc1)Nc1ccc(C2=NCCN2)cc1`, the activity change, negative = inhibition in assay [1] was -3.84% [at 5.1 µM] (inactive); in assay [5] it was -10.1% [at 4.52 µM] (inactive). Further, the activity change, negative = viability loss in assay [2] is -16.1% [at 4.96 µM] (inactive). Besides, the activity change, negative = cell killing in assay [3] is -11% [at 4.96 µM] (inactive). The activity, negative = inhibition in assay [4] is 2.37% [at 4.49 µM] (inactive). Moreover, the values for the Z-AUC in assay [6], in assay [6] (setting [7]) and in assay [6] (measured here: PEO4 Z-AUC) were 0.122 (inactive), 0.179 and 0.581, respectively.

For the compound `O=C1Cc2cc(C(=O)NC3C[C@H]4CC[C@@H](C3)N4S(=O)(=O)CC3CCN(CCCC(F)(F)F)CC3)c(Cl)cc2N1` (some centres undefined), the Potency result in assay [1], in assay [2], in assay [3], in assay [4] and in assay [5] was “inactive” each time. Besides, the Z-AUC is -0.571 (inactive) in assay [6], -0.873 in assay [6] (setting [7]) and -0.957 in assay [6] (measured here: PEO4 Z-AUC).

As for `CCS(=O)(=O)c1ccc2oc(-c3ccc4ccccc4c3)nc2c1`, the Potency entry in assay [1], in assay [2], in assay [3], in assay [4] and in assay [5] was “inactive” each time. Further, the Z-AUC is -0.19 (inactive) in assay [6], -0.286 in assay [6] (setting [7]) and 0.217 in assay [6] (measured here: PEO4 Z-AUC).

Take `CC(C)C[C@@H]1NC(=O)[C@@H](C(C)C)NC(=O)[C@@H]2CCCN2C(=O)[C@@H](CC(=O)O)NC(=O)[C@@H](Cc2c[nH]c3ccccc23)NC1=O` (cyclo(L[dW][dD]P[dV])): the Potency entry in assay [1], in assay [2], in assay [3], in assay [4] and in assay [5] was “inactive” throughout. Besides, the figures for the Z-AUC in assay [6], in assay [6] (setting [7]) and in assay [6] (measured here: PEO4 Z-AUC) were -0.319 (inactive), 0.0618 and -0.23, respectively.
